Test results taken from PubChem BioAssay (NCI).
Several values for one entry are separate records, joined by “and”; a condition that tells them apart may be missing. Equal entries are not always repeated. This is part of a sample that, as a whole, favours compounds with a hit. Of some 83,000 tested, about 20% had one in any assay.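 Method: cells in 96-well plates; compound added at one concentration; 48 h incubation; percent growth measured; values under 10 scored active.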 Activity calls are given as the source filed them.

Each compound was assayed on MDA-MB-468 breast (assay: NCI-60 one-dose screen, 48 h (100 = growth as untreated, 0 = no growth, -100 = all killed)). Conditions: 10 µM unless noted.

Structure (SMILES) | growth
FC(F)(F)c1cc(-c2nnc3n2N=C(Cl)CS3)cc(C(F)(F)F)c1 | 84.4% (inactive)
CC/C=C\C/C=C\C[C@H](O)C/C=C1/C(=O)C=C[C@@H]1C/C=C\CCCC(=O)OC | -51.7% (active)
CCCCCCNC(=O)Oc1ccc(/C(=C(/C)c2ccc(OC)cc2)c2ccc(OCCN3CCCCCC3)cc2)cc1 | 1.03% (active)
COc1ccc(-c2nc3sc(-c4ccccc4)cn3n2)cc1 | 18.7% (inactive)
CC(C)=CCC/C(C)=C/CC/C(C)=C/CSC[C@H](NC(=O)CCCCCN1CCN(C)CC1)C(=O)NC1CCCCCC1 | 48.2% (inactive)
COc1cc2cc3cc4cc(OC)c(OC)cc4c(C)[n+]3cc2cc1OC (tested in a mixture with another compound) | 44% (inactive)
O=C(/C=C(/C=C/c1csc2ccccc12)OB(F)F)/C=C/c1csc2ccccc12 | -3.4% (active)
CCO/C=N/S(=O)(=O)c1cc2c(cc1Cl)NC=NS2(=O)=O | 98.3% (inactive)
O=C1/C(=C/c2ccc(O)cc2)COc2ccc(O)cc21 | 100% (inactive)
Cc1nn(-c2ccc(Cl)cc2)c(=O)n1CCOc1ccccc1Cl | 105% (inactive)
COc1cccc(-c2nc3sccn3c2-c2ccnc(NCCNC(=O)c3ccccc3)n2)c1 | 79.4% (inactive)
CC(=O)OC(C)C(=O)NCC(C)O (stereo not given) | 105% (inactive)
Nc1c(-c2nc3ccccc3c(=O)[nH]2)nnn1-c1ccc(Cl)cc1 | 105% (inactive)
CCN1/C(=C/C=C/C=C/c2sc3ccccc3[n+]2CC)Sc2ccccc21 | -81% (active)
COc1ccc(-c2nnc(COc3ccc(NC(=O)Nc4cccc(C(F)(F)F)c4)cc3F)o2)cc1 | 46.1% (inactive)
CSc1nc(NCCO)c(C#N)c(-c2cccc([N+](=O)[O-])c2)n1 | 105% (inactive)
CC(C)=NNC(N)=S | 10.6% (inactive)
CSC1=N/C(=C\c2cccc(OCc3ccc(Cl)cc3)c2)C(=O)N1 | 68.6% (inactive)
CS(=O)(=O)c1ccc(/C=C\C(=O)O)cc1 | 93.6% (inactive)
O=C1/C(=C\c2ccc(Br)o2)SC(=S)N1CCc1ccc(O)cc1 | 28.2% (inactive)

Structure (SMILES) | growth
O=C(NCCCCNC(=O)OCc1ccc2c(Cl)cc(Cl)c(O)c2n1)OCc1ccc2c(Cl)cc(Cl)c(O)c2n1 | -5.78% (active)
O=C(O)CC(C(=O)O)/C(=C\c1ccccc1)c1ccccc1 (stereo not given) | 88.1% (inactive)
O=C(CCN1CCCC1)Nc1ccc2c(NCCc3ccccc3)c3ccccc3nc2c1 | -40.8% (active)
Cc1ccc(S(=O)(=O)N2CCc3ccccc3CC2)cc1 | -4.8% (active)
COc1cc(C2CC(=O)Nc3c2c(C)nn3-c2nc3ccccc3[nH]2)cc2c1OCC(=O)N2 (stereo not given) | 57.1% (inactive)
N#Cc1nc(-c2ccccc2)oc1S(=O)(=O)N1CCCCC1 | 21.8% (inactive)
COc1ccc(/C=N\NC(=O)c2cnn(CC(O)c3ccccc3)c2N)cc1OCc1ccc(Cl)cc1 (stereo not given) | 76.8% (inactive)
COc1ccc(C(c2ccc(OCCN(C)C)cc2)c2cc3ccccc3c3ccccc23)cc1 (stereo not given) | 2.65% (active)
COc1cc(Cl)cc(-c2nn(-c3cccc(NC(=O)c4ccc(Cl)c(Cl)c4)c3)cc2-c2ccncc2)c1 | 54.6% (inactive)
COc1cc(/C=C2\CN(S(=O)(=O)c3ccc(C)cc3)C/C(=C\c3cc(CN4CCCC4)c(O)c(OC)c3)C2=O)cc(CN2CCCC2)c1O | -11.9% (active)
O=C(Nc1cccc(Cl)c1)OCC(COC(=O)Nc1cccc(Cl)c1)(COC(=O)Nc1cccc(Cl)c1)[N+](=O)[O-] | 16.5% (inactive)
Cc1cc(Cl)nc(N2CCN(CCNc3ccnc4cc(Cl)ccc34)CC2)n1 | 4.38% (active)
O=C(Cn1cc(-c2ccccc2)nn1)Nc1nc(-c2ccc(Cl)cc2)cs1 | 92.6% (inactive)
COc1ccc(-n2nc(C)c3c(Nc4ccc(NC(=O)Nc5cc(C(F)(F)F)ccc5F)cc4)ncnc32)cc1 | 29.6% (inactive)
COc1ccccc1OC(=O)Oc1ccccc1OC | 106% (inactive) and 119% (inactive)
O=C(N=c1n(-c2ccccc2)nc2n1CCN2C1=NCCN1C(=O)c1ccc(Cl)cc1)c1ccc(Cl)cc1 | 73.6% (inactive)
Cc1cccc(-[n+]2noc(N)n2)c1 | 96.4% (inactive)
O=C(Nc1ccc(-n2ccc3c(NC(=O)c4ccccc4)nccc32)cc1)Nc1ccc(Cl)c(Cl)c1 | -90.1% (active)
CC[N+]1(CC)CC[N+]2(CCCC(C)CC2)CC1 (stereo not given) | 108% (inactive)
Cc1ccc(Nc2c(C(N)=O)cnc3ccc(-c4csc(N)n4)cc23)cc1 | 83.9% (inactive)
